Screening results: PubChem BioAssay, Center for Chemical Genomics, University of Michigan
The entries come from a sample that favours hits as a whole.
Dicer processing = inhibitors of human Dicer processing of pre-microRNA; 47,000 tested, 6% active; z-score at 25 µM; AID 1347074; cat-ELCCA pre-miR-21 Dicer processing, chemiluminescence; stronger effect = higher value; in the data active = z-score above about 3, passing the limit was not always enough;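 note: plate controls were vehicle for no effect and no enzyme for full effect; higher signal means more uncleaved substrate so more Dicer inhibition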
Target sequence (Q9UPY3 whole entry, looked up): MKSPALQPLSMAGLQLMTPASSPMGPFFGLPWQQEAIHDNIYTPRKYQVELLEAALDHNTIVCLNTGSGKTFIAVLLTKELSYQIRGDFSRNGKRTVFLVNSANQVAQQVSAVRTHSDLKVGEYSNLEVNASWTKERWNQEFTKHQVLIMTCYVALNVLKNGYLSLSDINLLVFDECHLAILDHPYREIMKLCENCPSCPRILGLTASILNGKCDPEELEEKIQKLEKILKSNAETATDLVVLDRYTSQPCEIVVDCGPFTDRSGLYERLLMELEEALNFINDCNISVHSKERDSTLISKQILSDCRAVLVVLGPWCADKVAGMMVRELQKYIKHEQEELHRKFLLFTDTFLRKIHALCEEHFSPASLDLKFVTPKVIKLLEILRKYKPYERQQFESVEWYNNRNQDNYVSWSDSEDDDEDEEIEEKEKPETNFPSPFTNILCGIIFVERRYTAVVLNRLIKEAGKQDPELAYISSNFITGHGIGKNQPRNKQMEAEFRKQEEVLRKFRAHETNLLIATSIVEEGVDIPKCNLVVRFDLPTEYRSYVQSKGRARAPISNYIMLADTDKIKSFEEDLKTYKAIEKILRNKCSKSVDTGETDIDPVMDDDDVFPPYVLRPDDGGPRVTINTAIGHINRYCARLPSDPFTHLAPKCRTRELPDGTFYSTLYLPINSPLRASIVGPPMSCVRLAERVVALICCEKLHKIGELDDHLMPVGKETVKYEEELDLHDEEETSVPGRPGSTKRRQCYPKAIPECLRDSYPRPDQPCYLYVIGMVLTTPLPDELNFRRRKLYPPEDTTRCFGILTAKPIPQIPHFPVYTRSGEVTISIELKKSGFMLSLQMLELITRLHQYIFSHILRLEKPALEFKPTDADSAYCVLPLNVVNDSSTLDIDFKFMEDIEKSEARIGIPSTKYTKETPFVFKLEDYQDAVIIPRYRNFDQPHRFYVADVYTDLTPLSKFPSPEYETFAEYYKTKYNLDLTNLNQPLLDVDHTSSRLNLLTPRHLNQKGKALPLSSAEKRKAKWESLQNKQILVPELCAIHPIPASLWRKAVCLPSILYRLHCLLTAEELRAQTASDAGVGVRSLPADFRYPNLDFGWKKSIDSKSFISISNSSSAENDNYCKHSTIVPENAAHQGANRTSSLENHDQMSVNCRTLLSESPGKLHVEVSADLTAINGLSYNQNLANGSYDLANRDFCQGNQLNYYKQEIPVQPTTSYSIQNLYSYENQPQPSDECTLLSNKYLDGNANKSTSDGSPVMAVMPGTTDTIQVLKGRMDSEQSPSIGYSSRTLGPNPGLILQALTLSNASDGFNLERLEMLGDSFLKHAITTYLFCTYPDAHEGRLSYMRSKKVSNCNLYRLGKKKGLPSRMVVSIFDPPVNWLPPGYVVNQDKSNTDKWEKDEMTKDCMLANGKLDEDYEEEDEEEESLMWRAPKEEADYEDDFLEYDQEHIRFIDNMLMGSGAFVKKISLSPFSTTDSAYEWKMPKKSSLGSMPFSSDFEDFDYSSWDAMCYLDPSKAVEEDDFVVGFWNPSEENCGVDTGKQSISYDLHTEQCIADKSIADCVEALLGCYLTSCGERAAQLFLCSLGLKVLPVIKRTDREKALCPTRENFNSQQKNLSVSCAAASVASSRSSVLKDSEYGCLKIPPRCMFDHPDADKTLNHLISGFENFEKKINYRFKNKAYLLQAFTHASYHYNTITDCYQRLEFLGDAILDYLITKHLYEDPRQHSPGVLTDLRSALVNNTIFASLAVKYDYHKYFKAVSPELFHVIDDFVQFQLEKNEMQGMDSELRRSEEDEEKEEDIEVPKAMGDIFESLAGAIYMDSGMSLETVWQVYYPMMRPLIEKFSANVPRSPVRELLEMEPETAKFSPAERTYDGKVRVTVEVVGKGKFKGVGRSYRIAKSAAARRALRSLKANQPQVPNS
* marks the source's active call; other numbers are inactive results.

SMILES	Dicer processing
O=C1CSC(=O)N1c1ccc(C(F)(F)F)cc1	3.9*
COc1ccc(-c2cc(-c3ccccc3)n3ncnc3n2)cc1	-0.22
COc1cc2nc(NC(=O)c3ccc(C(C)(C)C)cc3)sc(=O)c2cc1OC	-1.2
N/C(CC(=O)Nc1ccc(F)cc1F)=N\OS(=O)(=O)c1ccc(Cl)cc1	1
O=C(O)C(F)(F)C(F)(F)C(=O)NCc1ccccc1Cl	0.25
N[C@@H](CCCCNC(=O)OCc1ccccc1Cl)C(=O)O	-1.1
O=C(O)C1C2C=CC(C2)C1C(=O)N1CCc2c([nH]c3ccccc23)C1C(F)(F)F (centres undefined)	-0.64
CC1(C)CC(=O)C2=C(C1)Nc1ncnn1C2c1ccc(Cl)cc1 (centres undefined)	3.2*
COc1ccc(C2C(C#N)=C3N=C(N)c4ccccc4N3C3=C2C(=O)CC(C)(C)C3)c(OC)c1 (centres undefined)	3
O=C(O)c1cc2n(n1)C(C(F)(F)F)CC(c1ccco1)N2 (centres undefined)	-0.34
Cc1ccc(S(=O)(=O)Nc2ccc3c(c2)Cc2cc(Br)ccc2-3)cc1	3.4*
CCOc1ccc(C2C(C(=O)OCc3ccc(OC)cc3)=C(C)NC3=C2C(=O)CC(C)(C)C3)cc1 (centres undefined)	1.5
Cn1cnc2c1c(=O)n(Cc1ccccc1F)c(=O)n2C	2.3
COc1ccc(NC(=O)c2scc(S(=O)(=O)C(C)C)c2N)cc1	-0.51
CSc1nnc2c(n1)OC(c1ccc(N(C)C)cc1)Nc1ccccc1-2 (centres undefined)	23
CNC(=O)NNc1nccc(-c2cccnc2)n1	-0.69
C/S(=N/C(=O)Nc1ccc(Cl)cc1)c1ccc(OC(=O)c2ccc(Cl)cc2)cc1 (centres undefined)	0.81
COC(=O)c1ccc(C(=O)OC)c(NC(=O)Nc2ccc(F)cc2)c1	0.73
Cc1ccc(/C(O)=C2\C(=O)C(=O)N(CCCN3CCOCC3)C2c2ccco2)cc1 (centres undefined)	3.3*
C=CCn1c(=S)sc2c(SCC(=O)Nc3nccs3)ncnc21	0.09
COC(=O)C1=C(C)NC2=C(C(=O)CCC2)C1c1ccc(C(=O)OC)cc1 (centres undefined)	-0.18
COc1ccc(C2CC(=O)C3=C(C2)Nc2ccccc2NC3c2cccc(O)c2)cc1 (centres undefined)	0.54
COc1cc2c(cc1OC)CN(S(=O)(=O)c1ccc3c(c1)CCC(C)(C)O3)CC2	-0.69
Cc1sc2c(c1C)C(=O)/C(=C\N(C)C)S(=O)(=O)N2C	-2.1
COCCCN=C1NC(=O)C(CC(=O)Nc2ccccc2Cl)S1 (centres undefined)	3.1*
SMILES	Dicer processing
CC1OCC/C1=N/OC(=O)Nc1c(Cl)cccc1Cl (centres undefined)	-1.4
CC(=O)c1ccc(S(=O)(=O)NC(=O)NC2CCCCC2)cc1	2.4
c1ccc2oc(-c3ccc(-c4nc5ccccc5o4)cc3)nc2c1	2
CC(=O)Nc1ccc(C(C)(C)C)cc1N	1.1
O=C(O)/C(=N/NC(=O)c1ccc(Cl)cc1)c1ccccc1	2.7
Cc1cc(C)n(CC(=O)Nc2ccccc2)c(=O)c1C#N	-0.08
CC(C)c1ccc(C2C(C(=O)c3cccs3)=C(O)C(=O)N2CCN2CCOCC2)cc1 (centres undefined)	-0.41
COC(=O)C1=C(C)Nc2nnnn2C1c1ccc(Cl)cc1 (centres undefined)	1.1
CNC(=S)NNC(=O)c1ccc(Cl)cc1Cl	-1.6
CNC(=S)N1CCCN(c2ccc(C#N)cn2)CC1	-0.51
Cc1ccc(CSc2n[nH]c(=O)n2C2CC3C=CC2C3)cc1 (centres undefined)	-1
CSc1nc(-c2ccccc2)nc(Nc2ccc(C(F)(F)F)cc2)c1C#N	-0.46
COc1cccc(C(=O)OCC(=O)c2ccc(Br)cc2)c1	5.9*
COc1cccc(C2C(C(=O)OC(C)C)=C(C)NC3=C2C(=O)CC(c2ccccc2)C3)c1OC (centres undefined)	7.6*
CCS(=O)(=O)N1CCN(c2nc(-c3ccccc3)ns2)CC1	-0.23
O=C(N1CCCC1)C1(c2ccccc2)CCOCC1	3*
Cc1ccc2c(N)c(C(=O)c3ccc(-c4ccccc4)cc3)sc2n1	3.2*
O=c1sc2ccccc2c(N2CCN(c3ccccc3)CC2)c1[N+](=O)[O-]	0.84
COc1cc(C2N(C(C)=O)N=C(NC(C)=O)N2C(C)=O)cc(OC)c1OC (centres undefined)	2.8
COCCOC(=O)C1=C(C)Nc2nc3ccccc3n2C1c1cccc(Cl)c1 (centres undefined)	1.7
COC(=O)c1ccccc1CSc1nccc(C(F)(F)F)n1	0.43
CCOC(=O)CNC(=O)c1nn(C)cc1[N+](=O)[O-]	-0.69
Cc1ccc(CSc2n[nH]c(=O)n2-c2ccc(OCc3ccccc3)cc2)cc1	-0.69
Cc1ccc(S(=O)(=O)N2CCCCC2)cc1-c1nnc2c3ccccc3c(C)nn12	1.1
Cc1cc2nc(NCCO)n(CCOc3ccccc3)c2cc1C	3.7
SMILES	Dicer processing
CCCc1nn(C)c(C(N)=O)c1[N+](=O)[O-]	5.5*
O=C1CC(N2CCN(c3ncccn3)CC2)C(=O)N1c1ccc(Cl)cc1 (centres undefined)	-0.45
Cc1cc(C)c2c(n1)sc1c(=O)n(-c3cccc(Cl)c3)c(=O)[nH]c12	-0.04
O=c1c(Nc2ccccc2)c(Nc2ccccc2)c1=O	7.3*
COc1ccc2nc(NC(=O)Nc3ccc(Cl)cc3)sc2c1	2.7
CC(C)Cc1ccc(C(C)/C(N)=N/O)cc1 (centres undefined)	-0.66
Cc1ccc2cccc(OS(=O)(=O)c3ccc(C(C)C)cc3)c2n1	-2
COc1ccc(Oc2coc3cc(OCCCc4ccccc4)ccc3c2=O)cc1	-2
Cc1ccc(C)c(-c2nc3ccc(N)cc3[nH]2)c1	3
CCCN(c1nc(C)cc(OC)n1)S(=O)(=O)c1ccccc1Cl	6.1*
Cc1cc(N)n2nc(C)c(-c3ccc(Cl)cc3)c2n1	1.8
COc1cc(OC)cc(C(=O)Nc2nc3c(s2)Cc2cc(OC)ccc2-3)c1	-0.47
O=C(O)c1nn2c(c1Br)NC(c1ccccc1)CC2C(F)(F)F (centres undefined)	-0.34
CCOC(=O)c1c(C)n(-c2ccc(N(C)C)cc2)c2ccc(OC)cc12	-4.8
CC(C)(C)c1cc2nc(C(F)(F)F)cc(NNC(=O)c3ccc(Cl)cc3)n2n1	5.2*
CC(Oc1ccc(Cl)cc1Cl)C(=O)Oc1ccc(Cl)cc1Cl (centres undefined)	8.2
COc1cc(C2NC(C(=O)O)CS2)ccc1OCc1ccccc1F (centres undefined)	-0.95
CC1=C(C(=O)OCC(C)C)C(c2ccccc2)C2=C(CC(c3ccccc3)CC2=O)N1 (centres undefined)	3.6*
Cc1nn(S(=O)(=O)c2ccccc2)c(C)c1Sc1ccccc1	-0.47
O=C(O)C1(c2ccccc2)CCCC1	2.4
O=C1C(=O)N(Cc2cccnc2)C(c2ccccc2F)/C1=C(\O)c1ccc(F)cc1 (centres undefined)	1.1
COc1ccccc1-c1noc(CSc2nc(N)cc(=O)[nH]2)n1	2
CCOC(=O)c1c(C)oc2ccc(NS(=O)(=O)c3ccc(Cl)cc3)cc12	3.6*
NC(N)=NC(N)=Nc1ccc(F)cc1F	-0.23
